Test results taken from PubChem BioAssay.
Active and inactive are the calls of the source.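 Rule for the calls, unless noted: active = calcium signal rise above buffer-control mean plus 5 SD in both duplicates, and also a hit in the primary screen; inactive = the rest.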

biological target: Short transient receptor potential channel 6 (Mus musculus) (UniProt Q61143); test: positive modulators of mouse TRPC6 channel – HEK293 cells, membrane potential dye, duplicate, selectivity assay for TRPC4 potentiator project, confirmation (AID 434952;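 active = compound raising the membrane signal above positive-control mean plus 3 SD in both repeats, and a primary screen hit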); details: HEK293 TRPC6, membrane potential dye fluorescence, at 10 µM, maximal acetylcholine added after compound; active compounds read high
Sequence (Q61143 whole entry, looked up): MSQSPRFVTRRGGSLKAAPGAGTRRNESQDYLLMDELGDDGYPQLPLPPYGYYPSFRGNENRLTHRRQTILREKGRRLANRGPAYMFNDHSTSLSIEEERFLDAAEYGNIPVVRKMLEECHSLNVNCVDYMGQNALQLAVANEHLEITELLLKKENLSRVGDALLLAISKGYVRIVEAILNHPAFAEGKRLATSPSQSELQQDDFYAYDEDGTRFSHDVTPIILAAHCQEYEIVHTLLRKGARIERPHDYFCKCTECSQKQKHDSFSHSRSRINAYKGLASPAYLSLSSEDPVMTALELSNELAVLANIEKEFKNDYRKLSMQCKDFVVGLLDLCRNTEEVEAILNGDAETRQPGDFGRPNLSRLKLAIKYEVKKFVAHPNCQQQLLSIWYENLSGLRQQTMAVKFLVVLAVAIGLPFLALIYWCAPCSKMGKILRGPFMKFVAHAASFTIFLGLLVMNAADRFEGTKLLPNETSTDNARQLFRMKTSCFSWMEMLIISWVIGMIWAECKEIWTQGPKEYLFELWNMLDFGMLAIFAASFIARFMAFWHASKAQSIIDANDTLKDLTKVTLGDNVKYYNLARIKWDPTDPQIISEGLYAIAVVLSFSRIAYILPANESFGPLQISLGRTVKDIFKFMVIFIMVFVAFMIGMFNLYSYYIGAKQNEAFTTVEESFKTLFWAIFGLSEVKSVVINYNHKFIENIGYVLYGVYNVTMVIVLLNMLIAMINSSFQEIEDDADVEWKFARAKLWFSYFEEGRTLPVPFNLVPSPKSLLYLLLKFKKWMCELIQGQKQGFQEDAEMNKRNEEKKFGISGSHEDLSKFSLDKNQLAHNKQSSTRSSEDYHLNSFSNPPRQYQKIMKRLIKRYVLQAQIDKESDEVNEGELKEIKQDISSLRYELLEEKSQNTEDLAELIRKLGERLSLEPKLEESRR

Row | Compound | outcome
1 | NC(N)=NN=C1CCCCCCCCCCC1 | inactive
2 | CCn1c(CN2CCN(Cc3ccc(C)cc3)C(CCO)C2)nc2ccccc21 (stereo not drawn) | inactive
3 | COc1ccc(C(CNc2nc(-c3cccnc3)nc3ccccc23)N(C)C)cc1 (stereo not drawn) | inactive
4 | Cc1ccc(Cn2c(SCCN3CCCCC3)nc3c2c(=O)n(C)c(=O)n3C)cc1 | inactive
5 | COc1ccc(C(CNC(=O)CCOc2ccccc2)N(C)C)cc1 (stereo not drawn) | inactive
6 | CCOC(=O)C1(CCOc2ccccc2)CCN(Cc2cc(OC)ccc2OC)CC1 | inactive
7 | Cc1cccc(NC(=S)NCC(c2ccccc2)N(C)C)c1 (stereo not drawn) | inactive
8 | CC(C)n1cnc2c(N(C)c3ccccc3)nc(N(CCN(C)C)Cc3ccccc3)nc21 | inactive
9 | CC(CN1CCCC(C(N)=O)C1)c1ccccc1 (stereo not drawn) | inactive
10 | O=c1c(Cc2ccc(F)cc2)c(O)ccn1CCc1cnc[nH]1 | inactive
11 | Cc1c(Cl)cccc1NC(=S)NCC(c1cccnc1)N(C)C (stereo not drawn) | inactive
12 | COc1ccc(C(CNC(=O)c2ccc3c(c2)OCCO3)N(C)C)cc1 (stereo not drawn) | inactive
13 | O=C(NC1CCCN(Cc2ccc(Cl)cc2)C1)C1CCC1 (stereo not drawn) | inactive
14 | CN(C)c1ccc(-c2sc(Nc3ccccc3)n[n+]2-c2ccc(F)cc2)cc1 | inactive

biological target: Short transient receptor potential channel 4 (Mus musculus) (UniProt Q9QUQ5); test: calcium flux activators in TRPC4/5HT1a cells, counter-screen for TRPC4 activator project, cell-based, second counter screen, HEK293 TRPC4/5HT1a, Fluo-4 (AID 434977); details: Fluo-4 calcium flux, at 10 µM; active compounds read high;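 for activation: plate controls were assay buffer for no effect and maximal serotonin response for full effect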

Row | Compound | activation | outcome
15 | CCCCN(CC)CCNC(=O)Cn1cc2c(n1)-c1c(oc(C(=O)N3CCCC3)c1C)CC2 | 18.6% (active) | –
16 | Cc1ccc(NC(=S)NC2CC3CCC(C2)N3Cc2ccco2)c(C)c1 (stereo not drawn) | 25.9% (active) | –
17 | COc1ccc(N2CCN(Cc3nc4ccccc4n3C)CC2)cc1 | – | inactive
18 | CCC(=O)NC(C)C(c1cccs1)N1CCN(c2ccccc2)CC1 (stereo not drawn) | – | inactive
19 | CC(=O)n1cc([C@H]2C=C(C(=O)NCc3ccccc3)O[C@@H](OCc3ccc(CO)cc3)C2)c2ccccc21 | – | inactive
20 | CCN1CCCC1CNC(=O)c1cc2c(OC)cccc2[nH]1 (stereo not drawn) | – | inactive
21 | COc1ccc(F)cc1CN1CCN(C(=O)CCC(=O)Nc2nnc(C(C)C)s2)CC1 | – | inactive
22 | CN(CCOc1ccc(Br)cc1)CC(O)c1ccccc1 (stereo not drawn) | 12.6% (active) | –
23 | CCN1CCN(c2c(Cl)cccc2NC(=O)c2ccc([N+](=O)[O-])cc2)CC1 | 7.83% (active) | –
24 | CCn1c(=O)c(C(=O)NNC(=O)c2ccccc2F)c(O)c2ccccc21 | 111% (active) | –
25 | CN1C(CC(=O)Nc2ccc(Br)cc2)c2ccccc2CC1(C)C (stereo not drawn) | 7.45% (active) | –
26 | COc1ccc(C(CNCC(O)COc2c(C)ccc(C)c2C)N(C)C)cc1 (stereo not drawn) | – | inactive
27 | COc1ccc(C(CNC(=O)C(Cc2ccccc2)NC(N)=O)N(C)C)cc1 (stereo not drawn) | – | inactive
28 | CCCN(CCC)CCNC(=O)CCC(=O)Nc1ccc2nc(N3CCOCC3)cc(C)c2c1 | 35.6% (active) | –
29 | Fc1ccc(NC(=S)NCCc2ccccn2)cc1 | 88% (active) | –
30 | Cc1noc(C)c1CCC(=O)NC1CCCN(Cc2ccc(CC(C)C)cc2)C1 (stereo not drawn) | 20.6% (active) | –
31 | COc1ccc(C(CCNCc2ccc(N(C)C)cc2)c2ccccc2)cc1 (stereo not drawn) | 26.5% (active) | –
32 | COc1ccc(-c2nn(-c3ccccc3C)cc2CNCc2cccnc2)cc1F | – | inactive
33 | CN(C)C(CNC(=O)c1cccc(S(=O)(=O)N(C)C)c1)c1ccccc1 (stereo not drawn) | – | inactive
34 | Nc1c(C(=O)c2ccccc2)sc2nsc(SCCN3CCCC3)c12 | 93% (active) | –

Row | Compound | activation | outcome
35 | CC1CC(C)CN(CCCNC(=O)c2ccc3c(c2)N(Cc2ccccc2)C(=O)c2ccccc2S3=O)C1 (stereo not drawn) | 23.8% (active) | –
36 | CN(C)c1ccc(C(CNC(=O)Cc2cccc3ccccc23)N(C)C)cc1 (stereo not drawn) | – | inactive
37 | Cc1csc2c(N3CCN(C(=S)Nc4ccc(C(F)(F)F)cc4)CC3)ncnc12 | 48.2% (active) | –
38 | O=S(=O)(NCCc1csc(-c2ccccc2)n1)c1cccnc1 | 26.7% (active) | –
39 | COc1ccc(-c2nc(CSCC(=O)NC3CCN(Cc4ccccc4)CC3)c(C)o2)cc1OC | 23.1% (active) | –
40 | NC(N)=NN=C1CCCCCCCCCCC1 | 32.2% (active) | –
41 | CCn1c(CN2CCN(Cc3ccc(C)cc3)C(CCO)C2)nc2ccccc21 (stereo not drawn) | 32.4% (active) | –
42 | COc1ccc(C(CNc2nc(-c3cccnc3)nc3ccccc23)N(C)C)cc1 (stereo not drawn) | 18% (active) | –
43 | Cc1ccc(Cn2c(SCCN3CCCCC3)nc3c2c(=O)n(C)c(=O)n3C)cc1 | 8.42% (active) | –
44 | COc1ccc(C(CNC(=O)CCOc2ccccc2)N(C)C)cc1 (stereo not drawn) | – | inactive
45 | CCOC(=O)C1(CCOc2ccccc2)CCN(Cc2cc(OC)ccc2OC)CC1 | – | inactive
46 | Cc1cccc(NC(=S)NCC(c2ccccc2)N(C)C)c1 (stereo not drawn) | – | inactive
47 | CC(C)n1cnc2c(N(C)c3ccccc3)nc(N(CCN(C)C)Cc3ccccc3)nc21 | – | inactive
48 | CC(CN1CCCC(C(N)=O)C1)c1ccccc1 (stereo not drawn) | 42% (active) | –
49 | O=c1c(Cc2ccc(F)cc2)c(O)ccn1CCc1cnc[nH]1 | 29% (active) | –
50 | Cc1c(Cl)cccc1NC(=S)NCC(c1cccnc1)N(C)C (stereo not drawn) | – | inactive
51 | COc1ccc(C(CNC(=O)c2ccc3c(c2)OCCO3)N(C)C)cc1 (stereo not drawn) | – | inactive
52 | O=C(NC1CCCN(Cc2ccc(Cl)cc2)C1)C1CCC1 (stereo not drawn) | 39.7% (active) | –
53 | CN(C)c1ccc(-c2sc(Nc3ccccc3)n[n+]2-c2ccc(F)cc2)cc1 | 10.7% (active) | –
